# Values without a mark were called inactive. Inconclusive results are not listed. Calls of active or inactive are those of the source. Unless noted, calls follow the shape of the dose curve; as a rule, active = well fitted curve in the direction sought with a large enough effect; inconclusive = small, poorly fitted or top-dose-only effect, or another doubt; inactive = no such curve, though single readings can be large; an effect the other way counts as inactive or inconclusive.
# Molecular target: Mitogen-activated protein kinase 10 (Mus musculus) (UniProt Q61831)
# Experiment: JNK3 AlphaScreen Assay (AID 530; active = well fitted curve in either direction with a large enough effect, not every such curve was filed as active;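 also: kinase came from lysate of stimulated human HepG2 cells; signal reports phosphorylation of biotinylated GST-cJun 1-79 at Ser73 with 10 µM ATP; % is scaled to controls: 0 for no effect and ±100 for the full control effect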)
# Conditions: JNK3 lysate, c-Jun phosphorylation; series mostly up to 57.1 µM; activity change, negative = inhibition: at the top concentration
# How it was run: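 Compound titrations were preincubated 15 minutes at room temperature with substrate, antibody and pre-activated JNK3-containing HepG2 lysate. Reactions were started with 10 uM ATP and stopped with EDTA-containing bead buffer for AlphaScreen detection.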
row,Structure (SMILES),"activity change, negative = inhibition [%]"
1,COc1cccc(-c2cncnc2NCc2ccccc2OC)c1,3.84
2,COc1cccc(Cn2c(=O)c(CCc3ccccc3)nc3cnc(N4CCN(C)CC4)nc32)c1,-8.95
3,CC(C)=CCc1c(O)cc(O)c2c1O[C@H](c1ccccc1)CC2=O,19.5
4,O=c1cnc2cnc(Oc3ccccc3)nc2n1Cc1cccs1,-2.75
5,O=C(c1cnccn1)N1CCC[C@@]2(CCN(c3cccc(-c4ccccc4)c3)C2)C1,-26.4
6,COc1ccc(CNc2nc(-c3cccnc3)nc3ccccc23)c(OC)c1,-17.9
7,CN1CCN(c2ncc3nc(CCc4ccccc4)c(=O)n(Cc4cccs4)c3n2)CC1,0.519
8,COc1ccc(Oc2ncc3nc(CCc4ccccc4)c(=O)n(CCC#N)c3n2)cc1,11.9

# Molecular target: 3',5'-cyclic-AMP phosphodiesterase 4B (Homo sapiens) (UniProt Q07343)
# Experiment: qHTS Assay for Inhibitors of PDE-IV (AID 607; active = well fitted activation curve with a large enough effect in the main read-out, with a control signal flat, not every such curve was filed as active; also: % of control where 0% means no effect)
# Conditions: HEK293 ACTOne CNG channel cells, membrane potential fluorescence; series mostly up to 22.9 µM; activation (PDE inhibition): at the top concentration
# How it was run: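 Cell-based read-out of cAMP via a modified cyclic nucleotide-gated channel and membrane potential dye (535/590 nm) in HEK293 cells expressing PDE4 endogenously. Compounds tested up to 22.9 uM final; 100 uM RO 20-1724 reference.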
# Chain of 3',5'-cyclic-AMP phosphodiesterase 4B (Homo sapiens) (Q07343 whole entry, looked up): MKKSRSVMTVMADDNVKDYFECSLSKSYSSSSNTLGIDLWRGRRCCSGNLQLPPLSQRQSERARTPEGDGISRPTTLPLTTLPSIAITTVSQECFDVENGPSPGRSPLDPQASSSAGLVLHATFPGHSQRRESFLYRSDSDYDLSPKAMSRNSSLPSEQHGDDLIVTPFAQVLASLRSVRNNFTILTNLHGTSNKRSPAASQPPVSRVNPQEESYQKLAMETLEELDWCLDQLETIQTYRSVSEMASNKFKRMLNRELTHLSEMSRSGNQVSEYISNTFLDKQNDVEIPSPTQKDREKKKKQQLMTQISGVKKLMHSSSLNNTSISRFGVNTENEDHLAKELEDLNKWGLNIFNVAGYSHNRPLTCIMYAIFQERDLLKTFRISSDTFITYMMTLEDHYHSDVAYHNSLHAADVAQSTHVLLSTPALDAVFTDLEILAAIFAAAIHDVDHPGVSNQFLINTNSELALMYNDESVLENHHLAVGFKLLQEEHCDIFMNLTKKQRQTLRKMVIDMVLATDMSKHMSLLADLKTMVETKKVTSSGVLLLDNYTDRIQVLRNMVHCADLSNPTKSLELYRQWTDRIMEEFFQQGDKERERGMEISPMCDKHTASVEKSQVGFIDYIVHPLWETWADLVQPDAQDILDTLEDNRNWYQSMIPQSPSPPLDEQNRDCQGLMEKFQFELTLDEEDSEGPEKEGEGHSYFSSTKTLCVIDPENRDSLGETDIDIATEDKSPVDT
row,Structure (SMILES),activation (PDE inhibition) [%]
1,COc1ccc2[nH]cc(CCNc3ncnc4ccc(-c5ccccc5OC)cc34)c2c1,16.1
2,COc1cccc(Cn2c(=O)c(CCc3ccccc3)nc3cnc(N4CCN(C)CC4)nc32)c1,7.35
3,O=c1cnc2cnc(OCc3ccccc3)nc2n1CCc1ccccc1,-8.48
4,CN1CCN(c2ncc3nc(-c4cccs4)c(=O)n(CCc4ccccc4)c3n2)CC1,12.7
5,O=C(c1ccco1)N1CCC2(CC1)CN(c1cccc(-c3ccccc3)c1)C2,-19.6
6,CN(C)c1ncc2nc(CCc3ccccc3)c(=O)n(Cc3cccs3)c2n1,21.8
7,COc1ccc(Oc2ncc3nc(CCc4ccccc4)c(=O)n(CCC#N)c3n2)cc1,23.3
8,CN1CCN(c2ncc3nc(-c4cn(C)c5ccccc45)c(=O)n(CCC#N)c3n2)CC1,18.1

# Molecular target: Cytochrome P450 2C9 (Homo sapiens) (UniProt P11712)
# Experiment: qHTS Assay for Inhibitors and Substrates of Cytochrome P450 2C9 (AID 883); also: potency is read from the fitted curve at half-maximal effect; nearly all actives have a fitted effect of over 60% in size
# Conditions: recombinant CYP2C9, luciferin-H luminescence, 60 min; series mostly up to 57.1 µM; activity change, negative = inhibition: at the top concentration
# How it was run: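 Luminescent read-out of deoxyluciferin hydroxylation, normalized to 57uM sulphaphenazole (AC100). Reaction: 10nM enzyme, 100uM Luciferin-H (equal to KM), 25mM KPO4, 10 min compound preincubation, then 60 min with NADPH regeneration, both at 37C.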
# Chain of Cytochrome P450 2C9 (Homo sapiens) (P11712 whole entry, looked up): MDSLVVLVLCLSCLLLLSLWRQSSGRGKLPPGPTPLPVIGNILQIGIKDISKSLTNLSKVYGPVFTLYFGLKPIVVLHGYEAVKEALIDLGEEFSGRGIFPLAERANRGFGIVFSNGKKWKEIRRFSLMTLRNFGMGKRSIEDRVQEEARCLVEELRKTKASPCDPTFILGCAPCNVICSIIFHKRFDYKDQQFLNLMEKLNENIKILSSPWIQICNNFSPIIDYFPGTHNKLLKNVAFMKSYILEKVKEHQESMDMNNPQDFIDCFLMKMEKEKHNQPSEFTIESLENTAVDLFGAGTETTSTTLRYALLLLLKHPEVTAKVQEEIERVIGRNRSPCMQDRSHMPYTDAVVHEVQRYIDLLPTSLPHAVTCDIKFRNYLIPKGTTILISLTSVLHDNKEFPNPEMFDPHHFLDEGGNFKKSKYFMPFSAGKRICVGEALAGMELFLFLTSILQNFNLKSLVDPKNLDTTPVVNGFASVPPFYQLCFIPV
row,Structure (SMILES),Potency
1,COc1ccc2[nH]cc(CCNc3ncnc4ccc(-c5ccccc5OC)cc34)c2c1,0.251 µM (active)
2,CC(C)=CCc1c(O)cc(O)c2c1O[C@H](c1ccccc1)CC2=O,3.16 µM (active)
3,O=C(c1cnccn1)N1CCC[C@@]2(CCN(c3cccc(-c4ccccc4)c3)C2)C1,7.94 µM (active)

# Molecular target: Cytochrome P450 3A4 (Homo sapiens) (UniProt P08684)
# Experiment: qHTS Assay for Inhibitors and Substrates of Cytochrome P450 3A4 (AID 884); also: potency is read from the fitted curve at half-maximal effect; nearly all actives have a fitted effect of over 50% in size
# Conditions: recombinant CYP3A4, Luciferin-PPXE luminescence; series mostly up to 57.1 µM; activity change, negative = inhibition: at the top concentration
# How it was run: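 20 nM human CYP3A4 with 25 uM Luciferin-PPXE (at KM) in 200 mM KPO4, preincubated 10 min with compound; NADPH regeneration started a 60 min RT reaction. Luciferin detected by luminescence, normalized to 57 uM ketoconazole as full inhibition.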
# Chain of Cytochrome P450 3A4 (Homo sapiens) (P08684 whole entry, looked up): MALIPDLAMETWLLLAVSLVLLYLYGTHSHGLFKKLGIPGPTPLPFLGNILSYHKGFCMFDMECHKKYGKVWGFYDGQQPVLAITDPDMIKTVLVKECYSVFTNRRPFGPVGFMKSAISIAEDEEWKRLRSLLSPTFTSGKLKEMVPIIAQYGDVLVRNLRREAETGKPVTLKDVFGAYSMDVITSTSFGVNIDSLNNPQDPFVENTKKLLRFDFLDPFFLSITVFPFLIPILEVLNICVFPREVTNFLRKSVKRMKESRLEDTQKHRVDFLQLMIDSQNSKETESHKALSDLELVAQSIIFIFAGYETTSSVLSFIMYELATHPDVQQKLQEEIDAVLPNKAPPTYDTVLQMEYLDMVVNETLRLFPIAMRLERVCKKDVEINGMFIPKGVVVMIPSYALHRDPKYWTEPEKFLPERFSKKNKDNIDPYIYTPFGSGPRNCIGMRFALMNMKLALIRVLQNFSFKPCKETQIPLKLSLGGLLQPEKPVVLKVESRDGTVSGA
row,Structure (SMILES),Potency
1,COc1cc2c(cc1OC)C1C(=O)c3ccc4c(c3OC1CO2)C=CC(C)(C)O4 (configuration not stated),31.6 µM (active)
2,COC(=O)[C@@]1(C)CCC[C@@]2(C)c3ccc(O)c(C(C)C)c3CCC21 (some centres not stated),31.6 µM (active)
3,COc1cccc(-c2cncnc2NCc2ccccc2OC)c1,0.501 µM (active)
4,CC(C)=CCc1c(O)cc(O)c2c1O[C@H](c1ccccc1)CC2=O,12.6 µM (active)
5,O=C(c1cnccn1)N1CCC[C@@]2(CCN(c3cccc(-c4ccccc4)c3)C2)C1,3.98 µM (active)
6,COc1ccc(Oc2ncc3nc(CCc4ccccc4)c(=O)n(CCC#N)c3n2)cc1,1.58 µM (active)
7,COc1ccc2c(=O)c(OC)c(-c3ccccc3)oc2c1,10 µM (active)

# Molecular target: Cytochrome P450 3A4 (Homo sapiens) (UniProt P08684)
# Experiment: qHTS Assay for Activators of Cytochrome P450 3A4 (AID 885); also: nearly all actives have a fitted effect of over 65% in size
# Conditions: recombinant CYP3A4, Luciferin-PPXE luminescence, 60 min; series mostly up to 57.1 µM; activity change, positive = activation: at the top concentration
# How it was run: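 Signal was normalized against complete inhibition by 57 uM ketoconazole. The reaction used 20nM CYP3A4 with 25uM Luciferin-PPXE, 10-min compound preincubation and a 60-min NADPH-supported step at RT.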
row,Structure (SMILES),"activity change, positive = activation [%]"
1,COc1cc2c(cc1OC)C1C(=O)c3ccc4c(c3OC1CO2)C=CC(C)(C)O4 (configuration not stated),-68.7
2,COc1ccc2[nH]cc(CCNc3ncnc4ccc(-c5ccccc5OC)cc34)c2c1,-53.6
3,COC(=O)[C@@]1(C)CCC[C@@]2(C)c3ccc(O)c(C(C)C)c3CCC21 (some centres not stated),-67.6
4,COc1cccc(-c2cncnc2NCc2ccccc2OC)c1,-116
5,CCOC(=O)C1(O)Oc2cc(OC)cc(OC)c2C(=O)C1c1ccccc1 (configuration not stated),-39.5
6,COc1cccc(Cn2c(=O)c(CCc3ccccc3)nc3cnc(N4CCN(C)CC4)nc32)c1,-84.7
7,CC(C)=CCc1c(O)cc(O)c2c1O[C@H](c1ccccc1)CC2=O,-61.5
8,CN1CCN(c2ncc3nc(-c4cccs4)c(=O)n(CCc4ccccc4)c3n2)CC1,-72.1
9,O=c1cnc2cnc(Oc3ccccc3)nc2n1Cc1cccs1,-58.3
10,O=C(c1cnccn1)N1CCC[C@@]2(CCN(c3cccc(-c4ccccc4)c3)C2)C1,-82.6
11,CN(C)c1ncc2nc(CCc3ccccc3)c(=O)n(Cc3cccs3)c2n1,-92
12,CN1CCN(c2ncc3nc(CCc4ccccc4)c(=O)n(Cc4cccs4)c3n2)CC1,-39.3
13,COc1ccc(Oc2ncc3nc(CCc4ccccc4)c(=O)n(CCC#N)c3n2)cc1,-86.9
14,COc1ccc2c(=O)c(OC)c(-c3ccccc3)oc2c1,-82.8
15,CN1CCN(c2ncc3nc(-c4cn(C)c5ccccc45)c(=O)n(CCC#N)c3n2)CC1,-59.1

# Molecular target: Cytochrome P450 2C19 (Homo sapiens) (UniProt P33261)
# Experiment: qHTS Assay for Inhibitors and Substrates of Cytochrome P450 2C19 (AID 899); also: potency is read from the fitted curve at half-maximal effect; nearly all actives have a fitted effect of over 60% in size
# Conditions: recombinant CYP2C19, luciferin-H EGE luminescence; series mostly up to 57.1 µM; activity, negative = inhibition: at the top concentration
# How it was run: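 Luminescence readout of luciferin formed from 10uM Luciferin-H EGE (KM level) by 5 nM CYP2C19 in 50mM KPO4. 60 min NADPH-driven reaction at 37C after 10 min compound preincubation; data scaled to 57uM ketoconazole inhibition.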
# Chain of Cytochrome P450 2C19 (Homo sapiens) (P33261 whole entry, looked up): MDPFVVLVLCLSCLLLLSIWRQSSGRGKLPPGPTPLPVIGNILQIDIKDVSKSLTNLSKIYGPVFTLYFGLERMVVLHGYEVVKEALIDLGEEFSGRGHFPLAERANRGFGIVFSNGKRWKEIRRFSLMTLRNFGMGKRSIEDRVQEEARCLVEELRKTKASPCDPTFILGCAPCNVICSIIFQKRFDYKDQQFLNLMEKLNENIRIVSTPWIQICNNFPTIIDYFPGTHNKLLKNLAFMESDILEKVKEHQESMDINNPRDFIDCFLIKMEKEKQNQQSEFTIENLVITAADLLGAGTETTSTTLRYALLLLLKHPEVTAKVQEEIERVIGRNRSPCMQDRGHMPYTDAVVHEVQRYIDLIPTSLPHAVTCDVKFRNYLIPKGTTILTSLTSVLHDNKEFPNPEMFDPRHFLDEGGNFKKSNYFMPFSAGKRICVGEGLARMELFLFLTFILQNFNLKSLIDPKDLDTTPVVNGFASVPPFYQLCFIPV
row,Structure (SMILES),Potency
1,COc1ccc2[nH]cc(CCNc3ncnc4ccc(-c5ccccc5OC)cc34)c2c1,2 µM (active)
2,COc1cccc(-c2cncnc2NCc2ccccc2OC)c1,2 µM (active)
3,COc1cccc(Cn2c(=O)c(CCc3ccccc3)nc3cnc(N4CCN(C)CC4)nc32)c1,7.94 µM (active)
4,CC(C)=CCc1c(O)cc(O)c2c1O[C@H](c1ccccc1)CC2=O,1 µM (active)
5,O=c1cnc2cnc(Oc3ccccc3)nc2n1Cc1cccs1,1.26 µM (active)
6,CN(C)c1ncc2nc(CCc3ccccc3)c(=O)n(Cc3cccs3)c2n1,6.31 µM (active)

# Test system: not listed separately
# Experiment: Confirmation and Secondary Assay for Modulators of Hemoglobin Beta Chain Splicing at IVS2 654 locus (AID 910);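 also: HeLa cells stably carrying EGFP split by mutant beta-globin IVS2-654 intron; per-well total GFP intensity by laser scanning cytometry after 2-day treatment; % of control where 0% means no effect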
# Conditions: HeLa EGFP-654 splicing reporter, GFP fluorescence, 48 h; series mostly up to 46.1 µM; activation (splicing correction): at the top concentration
# How it was run: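 Readout: per-well total peak green fluorescence (488 nm ex, 500–520 nm em) from objects 5–250 µm, reflecting correct splicing of an EGFP-654 reporter. Compounds were applied for 2 days at 37 °C to overnight-plated HeLa EGFP-654 cells; controls were DMSO and 500 nM IVS2-654 PNA.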
row,Structure (SMILES),activation (splicing correction)
1,COc1cc2c(cc1OC)C1C(=O)c3ccc4c(c3OC1CO2)C=CC(C)(C)O4 (configuration not stated),-7.03%
2,COC(=O)[C@@]1(C)CCC[C@@]2(C)c3ccc(O)c(C(C)C)c3CCC21 (some centres not stated),-9.1%
3,CCOC(=O)C1(O)Oc2cc(OC)cc(OC)c2C(=O)C1c1ccccc1 (configuration not stated),0.423% [at 38.3 µM]
4,CC1(C)C(OC(=O)CCC(=O)O)CC[C@]2(C)C1CC[C@@]1(C)C2C(=O)C=C2[C@@H]3C[C@@](C)(C(=O)O)CC[C@]3(C)CCC21C (some centres not stated),0.729%
5,COc1ccc2c(=O)c(OC)c(-c3ccccc3)oc2c1,0.842% [at 38.3 µM]

# — PubChem BioAssay (NCATS)
